Test results: a collection of fitness landscapes (doi:10.1016/j.celrep.2020.107928)
Over roughly 81,000 sequences, “one-hybrid fitness for binding NBS DNA” has its median near -0.1; the highest 2% begin near 0.36. What follows is part of a selection rich in the highest values, with near analogues and random picks from the rest.

B1: Caulobacter ParB omega fusion; a variant is named by its letters at X, in order, B8GW30 (parent)
chain: MESVVVGEPGMSEGRRGLGRGLSALLGEVDAAPAQAPGEQLGGSREAPIEILQRNPDQPRRTFREEDLEDLSNSIREKGVLQPILVRPSPDTAGEYQIVAGERAWRAAQRAGLKTVPIMVRELDDLAVLEIGIIENVQRADLNVLEEALSYKVLMEKFERTQENIAQTIGKSXSHVANXMRLLXLPDEVQSYLVSGELTAXHARAIAAAADPVALAKQIIEGGLSVRETEALARKAPNLSAGKSKGGRPPRVKDTDTQALESDLSSVLGLDVSIDHRGSTGTLTITYATLEQLDDLCNRLTRGI

Variants of: B1
Assay: one-hybrid fitness for binding NBS DNA (the Noc-binding site; scaled: cognate 1, non-cognate 0); higher = stronger binding
Details: with NBS DNA site
Method in brief: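 In E. coli USO, a HIS3 reporter with its site placed 19 bp from the promoter was used to select Caulobacter ParB variants randomised at four specificity codons. Growth lasted 48 hours at 37°C on histidine-free M9 containing 0.1 mM IPTG and 5 mM 3-AT. Fitness was taken as the log change in variant-to-wild-type read ratio from Illumina sequencing of pre- and post-selection plasmids, rescaled between the non-cognate and cognate sites.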

Variant	one-hybrid fitness for binding NBS DNA
VTLY	≤ 0.2
TYNS	≤ 0.2
QTTI	≤ 0.2
HNLL	≤ 0.2
CGRS	≤ 0.2
WGSW	≤ 0.2
SGTG	≤ 0.2
DHMC	≤ 0.2
QRPE	≤ 0.2
EVQC	≤ 0.2
LFWV	≤ 0.2
RKDH	0.401
RPIR	≤ 0.2
RKNH	0.335
RKRD	≤ 0.2
RKYH	0.228
RKPS	≤ 0.2
RKIS	0.403
RKDN	≤ 0.2
RKIR	0.384
RKIP	≤ 0.2
RKPR	≤ 0.2
RKRH	0.429
SRFC	≤ 0.2

Variant	one-hybrid fitness for binding NBS DNA
FDKC	≤ 0.2
SRTT	≤ 0.2
PLES	≤ 0.2
WGAE	≤ 0.2
WTLY	≤ 0.2
RKLS	0.496
RKLP	≤ 0.2
RKLD	≤ 0.2
ISNA	≤ 0.2
YLVK	≤ 0.2
QWGI	≤ 0.2
QRDA	0.394
QRNA	0.632
QANA	0.257
QHNA	0.294
QPDA	≤ 0.2
TKKF	≤ 0.2
TGPI	≤ 0.2
SSSR	≤ 0.2
GRQQ	≤ 0.2
PLWH	≤ 0.2
KPII	≤ 0.2
RDGI	≤ 0.2
NLSK	≤ 0.2

Variant	one-hybrid fitness for binding NBS DNA
QAVS	0.226
QAKP	≤ 0.2
QARQ	0.332
QAKS	0.618
QAKN	0.356
QAKQ	0.408
QAKH	0.541
QAVQ	0.32
QAKD	≤ 0.2
CHHT	≤ 0.2
ELRT	≤ 0.2
KKNT	0.425
KKDT	≤ 0.2
KKRT	0.381
KKQP	≤ 0.2
KKQT	0.393
KHQT	≤ 0.2
KKNN	≤ 0.2
KKAT	0.309
KKYT	0.249
YQVF	≤ 0.2
LPAV	≤ 0.2
QGMS	≤ 0.2
PQVE	≤ 0.2

Variant	one-hybrid fitness for binding NBS DNA
PMPS	≤ 0.2
FPGC	≤ 0.2
QLNT	0.45
QSNT	0.476
QPNT	≤ 0.2
QINT	0.462
QSND	≤ 0.2
QLDT	0.249
QFNT	≤ 0.2
QIDT	≤ 0.2
QLNN	≤ 0.2
QCNT	0.569
QSDT	0.32
QINH	≤ 0.2
MQSN	≤ 0.2
EVQG	≤ 0.2
AVQR	≤ 0.2
DELG	≤ 0.2
YHGF	≤ 0.2
ENKN	≤ 0.2
PKSC	≤ 0.2
EETG	≤ 0.2
PKIC	≤ 0.2
QAND	≤ 0.2

Variant	one-hybrid fitness for binding NBS DNA
QHDT	0.344
QPDT	≤ 0.2
QANT	0.462
QHNH	0.297
QCDT	0.369
QHNT	0.49
QADT	0.287
QFDT	≤ 0.2
SMIR	≤ 0.2
HYMR	≤ 0.2
SMAM	≤ 0.2
VWNK	≤ 0.2
TTMW	≤ 0.2
QTYD	≤ 0.2
QCRD	0.384
QTRN	0.543
QTDN	≤ 0.2
QTYP	≤ 0.2
QTRD	0.379
QTDD	≤ 0.2
QSRD	0.219
QPRD	≤ 0.2
QTYN	≤ 0.2
QTRP	0.401

Variant	one-hybrid fitness for binding NBS DNA
AYPY	≤ 0.2
GIDC	≤ 0.2
TRKM	0.216
LSKY	≤ 0.2
CYIS	≤ 0.2
NMYI	≤ 0.2
PGKG	≤ 0.2
REGE	≤ 0.2
SGQC	≤ 0.2
TFKE	≤ 0.2
GTES	≤ 0.2
WLDV	≤ 0.2
QYEV	≤ 0.2
CNVT	≤ 0.2
ADWS	≤ 0.2
MSTF	≤ 0.2
QTYH	0.271
QTRH	0.695
VRKE	≤ 0.2
VRDT	≤ 0.2
VCKT	≤ 0.2
VCRT	≤ 0.2
VRKT	0.393
VRYT	0.225

Variant	one-hybrid fitness for binding NBS DNA
VRRT	0.432
VRNT	0.374
VRVT	≤ 0.2
VCNT	≤ 0.2
FQNR	≤ 0.2
ARIY	≤ 0.2
LLCL	≤ 0.2
RNHT	≤ 0.2
RHHK	≤ 0.2
RIHF	≤ 0.2
RSHT	0.402
RHHT	0.419
RIHY	≤ 0.2
RTHP	≤ 0.2
RGHT	≤ 0.2
RTHT	0.57
RIHT	0.532
RTHN	≤ 0.2
TCRD	≤ 0.2
THRD	≤ 0.2
YERR	≤ 0.2
FARS	≤ 0.2
YKWR	≤ 0.2
GHSC	≤ 0.2

Variant	one-hybrid fitness for binding NBS DNA
LSHC	≤ 0.2
RPHT	≤ 0.2
RMHT	0.448
RFHT	0.263
RAHQ	≤ 0.2
RAHK	≤ 0.2
RCHT	0.538
RAHT	0.427
RMHH	≤ 0.2
RMHP	≤ 0.2
AGWC	≤ 0.2
CVAV	≤ 0.2
ANSI	≤ 0.2
SVIN	≤ 0.2
CNSM	≤ 0.2
QFVR	≤ 0.2
QFFG	0.554
QFFS	≤ 0.2
QFAR	≤ 0.2
QFYG	≤ 0.2
QFYR	≤ 0.2
QFDR	≤ 0.2
QFRR	0.441
QFKR	0.595

Variant	one-hybrid fitness for binding NBS DNA
QFAG	≤ 0.2
QFFR	0.439
QFKH	≤ 0.2
KDMM	≤ 0.2
CVAL	≤ 0.2
PSKH	≤ 0.2
NIHC	≤ 0.2
ILDT	≤ 0.2
GHDG	≤ 0.2
QTVS	0.406
QTVH	0.247
NTKH	≤ 0.2
QTKD	0.398
QPKD	≤ 0.2
QTKH	0.744
QTVD	≤ 0.2
QTKS	0.783
DTKS	≤ 0.2
NTKS	≤ 0.2
LKPK	≤ 0.2
HFKG	≤ 0.2
MFQS	≤ 0.2
CVRD	≤ 0.2
CFTS	≤ 0.2

Variant	one-hybrid fitness for binding NBS DNA
THAL	≤ 0.2
VGWS	≤ 0.2
YYSE	≤ 0.2
CALW	≤ 0.2
QCKP	0.332
QTKN	0.56
QTVN	≤ 0.2
QTKP	0.41
QTVP	≤ 0.2
MGCR	≤ 0.2
YYNE	≤ 0.2
KRKG	0.234
SVHI	≤ 0.2
PNPM	≤ 0.2
QHHS	0.386
QMHD	≤ 0.2
QMHS	0.451
QAHN	≤ 0.2
QLHN	≤ 0.2
QLHD	≤ 0.2
QMHH	0.221
QAHS	0.398
QHHD	≤ 0.2
QHHH	0.214

Variant	one-hybrid fitness for binding NBS DNA
QAHH	≤ 0.2
QLHS	0.373
HRHV	≤ 0.2
IEST	≤ 0.2
VWYL	≤ 0.2
EEFL	≤ 0.2
ILLI	≤ 0.2
QSHS	0.381
QSHN	≤ 0.2
QSHH	≤ 0.2
QCHS	0.502
QIHS	0.281
QPHS	≤ 0.2
CANC	≤ 0.2
RDTV	≤ 0.2
RRTP	≤ 0.2
RRTY	0.378
RCTY	≤ 0.2
RCTH	0.237
RSTY	≤ 0.2
RRTS	0.661
RRTN	0.339
RRTH	0.509
RRTD	≤ 0.2

Variant	one-hybrid fitness for binding NBS DNA
SLHR	≤ 0.2
ENTM	≤ 0.2
LGQD	≤ 0.2
KSNT	≤ 0.2
PNLF	≤ 0.2
YVMG	≤ 0.2
DWYR	≤ 0.2
LYTY	≤ 0.2
QAAG	≤ 0.2
APTR	≤ 0.2
RCHH	0.219
PNAR	≤ 0.2
IYLD	≤ 0.2
QRCF	0.275
QSCC	≤ 0.2
QRCG	0.343
QRCN	0.397
QRCM	0.397
QRCE	0.223
QCCM	≤ 0.2
QSCM	≤ 0.2
QRCC	0.389
QCCN	≤ 0.2
QCCC	≤ 0.2

Variant	one-hybrid fitness for binding NBS DNA
QRCH	0.52
LFGC	≤ 0.2
DFND	≤ 0.2
HHDK	≤ 0.2
NKRM	≤ 0.2
EPHG	≤ 0.2
TMRV	≤ 0.2
KINT	≤ 0.2
AVTK	≤ 0.2
QSFM	≤ 0.2
YMRR	≤ 0.2
QGHN	≤ 0.2
AHIF	≤ 0.2
DQPR	≤ 0.2
VTFK	≤ 0.2
PKYY	≤ 0.2
QRCD	0.237
QRCP	0.249
QSCQ	≤ 0.2
QRCS	0.693
QRCQ	0.382
